{"source": "PubChem BioAssay (NCI)", "note": "Compounds without any hit were thinned out: in the full panel of roughly 83,000, 20% have a hit.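 The endpoint reported here, percent growth, reads 100 for growth as untreated, 0 for no net growth and -100 for all cells dead.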 Unmarked numbers belong to inactive results. Active and inactive are the calls of the source. How the source made its calls: active means growth percent below 10; inactive means the rest.", "data": [{"tested_on": "OVCAR-3 ovarian", "assay": "NCI-60 one-dose screen, 48 h (100 = growth as untreated, 0 = no growth, -100 = all killed)", "conditions": "10 µM unless noted", "values": [{"smiles": "O=c1oc2ccc([N+](=O)[O-])cc2cc1Br", "growth": "111%"}, {"smiles": "O=C1/C(=C/c2ccccc2Br)COc2ccc(O)c(O)c21", "growth": "8.7% (active)"}, {"smiles": "COc1cc2c(c(OC)c1OC)-c1ccc(OC)c(=O)cc1[C@@H](NC(=O)CCl)CC2", "growth": "8.93% (active)"}, {"smiles": "CCCCNc1ccc(C#N)c(OCCN(CC)CC)c1", "growth": "109%"}, {"smiles": "O=C(c1ccccc1)C1C(=O)N2C(=S)N(c3ccccc3)C(=O)C2C1c1ccc(Cl)cc1", "note": "(stereo not given)", "growth": "95.6%"}, {"smiles": "CCOc1ccc(NC(=O)CSc2oc(-c3ccccc3)nc2S(=O)(=O)c2ccc(F)cc2)cc1", "growth": "64.9%"}, {"smiles": "COc1cc(-n2cc(-c3cc(O)c(C/C=C(\\C)CCC=C(C)C)c(O)c3)nn2)cc2c1O[C@]1(C)CC[C@@H](O)C(C)(C)[C@H]1C2", "growth": "-19.6% (active)"}, {"smiles": "CCOC(=O)/C=C1\\S/C(=N\\Nc2cc(=O)[nH]c3ccc(Cl)cc23)N(c2ccccc2)C1=O", "growth": "71.4%"}, {"smiles": "O=c1oc2c(cnc3ccccc32)cc1-c1ccsc1", "growth": "108%"}, {"smiles": "C=CCc1c2c(c(OC)c3ccoc13)C(=O)/C(=C/c1ccccc1OC)O2", "growth": "40.6%"}, {"smiles": "CC(=O)Nc1nc2ccc(NS(=O)(=O)c3cccc4c(N(C)C)cccc34)cc2[nH]1", "growth": "41.1%"}, {"smiles": "O=C1C(Cl)=C(Oc2ccccc2)C(=O)c2ccccc21", "growth": "16%"}, {"smiles": "O=C(O)/C(=C\\c1ccc(Cl)cc1)c1ccc(Cl)cc1", "growth": "101%"}, {"smiles": "OCc1cccc(-c2ccc3ncc(-c4nc(NC5CC5)ncc4F)n3c2)c1", "growth": "-1.89% (active)"}, {"smiles": "C=CCn1cc(-c2nc3ccccc3s2)c2cc(-c3ccc4c5c(cccc35)C(=O)N(N)C4=O)ccc21", "growth": "100%"}]}]}
